Test results taken from PubChem BioAssay (EPA / NIEHS).
More than one record can exist for a structure, and the calls need not agree. The source made the active and inactive calls. Rule for the calls: active = hit-call score of the fitted dose curve at least 0.9, where 1 is the maximum; inactive = score below 0.9.

Tests used:
[1] = read-out: Collagen I, COL1A1 (gene 1277); assay: BSK_MyoF_CollagenI: BioMAP Diversity Plus: MyoF Assay for Collagen I Biomarker Activity (AID 2284238); conditions: primary human lung fibroblasts
Procedure, shortened: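 Lung fibroblasts (human primary) dosed, 24 h; Collagen I by ELISA; positive-direction fit vs DMSO control. Parallel SRB total-protein staining (0.1% SRB, 10% TCA fixation, 560 nm) flags overt cytotoxicity.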

[2] = read-out: Collagen III, COL3A1 (gene 1281); assay: BSK_MyoF_CollagenIII: BioMAP Diversity Plus: MyoF Assay for Collagen III Biomarker Activity (AID 2284239); conditions: primary human lung fibroblasts
Procedure, shortened: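 ELISA read-out of collagen III from human lung fibroblasts after 24 h of chemical treatment. The DMSO control served as negative control and baseline, with values fitted in the positive direction.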

[3] = read-out: Interleukin 2 (IL2), IL2 (gene 3558); assay: BSK_BT_xIL2: BioMAP Diversity Plus: BT Assay for Interleukin 2 (IL2) Biomarker Activity (AID 2284245); conditions: primary human B cells with PBMC
Procedure, shortened: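 Readout: supernatant IL-2 via Luminex xMAP after 24 h chemical dosing of a B cell/PBMC primary human co-culture. DMSO serves as negative control and baseline; increases in signal were fitted.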

[4] = read-out: Basic fibroblast growth factor (bFGF), FGF2 (gene 2247); assay: BSK_MyoF_bFGF: BioMAP Diversity Plus: MyoF Assay for Basic fibroblast growth factor (bFGF) Biomarker Activity (AID 2284246); conditions: primary human lung fibroblasts
Procedure, shortened: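 Primary human lung fibroblast culture, 24 h compound exposure; ELISA read-out of bFGF. Positive-direction fit vs DMSO baseline. Cytotoxicity: SRB stain (0.1% SRB, 10% TCA fixation, 560 nm) in parallel wells.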

[5] = read-out: Collagen IV, COL4A1 (gene 1282); assay: BSK_MyoF_CollagenIV: BioMAP Diversity Plus: MyoF Assay for Collagen IV Biomarker Activity (AID 2284247); conditions: primary human lung fibroblasts
Procedure, shortened: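 ELISA read-out of Collagen IV in lung fibroblast cultures, 24 h post-dosing; gain of signal relative to DMSO vehicle baseline defines activity.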

[6] = read-out: Plasminogen activator inhibitor-1 (PAI1), SERPINE1 (gene 5054); assay: BSK_MyoF_PAI1: BioMAP Diversity Plus: MyoF Assay for Plasminogen activator inhibitor-1 (PAI1) Biomarker Activity (AID 2284256); conditions: primary human lung fibroblasts
Procedure, shortened: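 Primary human lung fibroblasts are dosed and incubated 24 h. PAI-1 is then measured by ELISA, while parallel cultures undergo SRB staining for overt cytotoxicity. Increases over DMSO define activity.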

[7] = read-out: Interleukin-8 (IL8), CXCL8 (gene 3576); assay: BSK_MyoF_IL8: BioMAP Diversity Plus: MyoF Assay for Interleukin-8 (IL8) Biomarker Activity (AID 2284261); conditions: primary human lung fibroblasts
Procedure, shortened: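 IL-8 levels were measured by ELISA in human lung fibroblasts harvested 24 h after compound addition. Responses were analysed as gain of signal over the DMSO baseline.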

[8] = BSK_MyoF_SRB: Viability Assessment in the BioMAP Diversity Plus: MyoF Assay (AID 2284267); conditions: primary human lung fibroblasts;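 note: total protein by SRB absorbance in parallel cultures as cytotoxicity measure; cells assessed 24 h after compound addition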
Procedure, shortened: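 Lung fibroblast cultures, 24 h post-dose; fix 10% TCA, stain 0.1% SRB, read 560 nm. Signal = total protein as cytotoxicity measure; fitted relative to DMSO negative control.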

[9] = read-out: Matrix Metallopeptidase 1 (MMP1), MMP1 (gene 4312); assay: BSK_MyoF_MMP1: BioMAP Diversity Plus: MyoF Assay for Matrix Metallopeptidase 1 (MMP1) Biomarker Activity (AID 2284268); conditions: primary human lung fibroblasts
Procedure, shortened: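 Lung fibroblast cultures were dosed with test chemicals and, after 24 h, MMP1 levels were measured by ELISA; responses were referenced to DMSO and analysed for increases.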

[10] = read-out: TIMP metallopeptidase inhibitor 1 (TIMP1), TIMP1 (gene 7076); assay: BSK_MyoF_TIMP1: BioMAP Diversity Plus: MyoF Assay for TIMP metallopeptidase inhibitor 1 (TIMP1) Biomarker Activity (AID 2284269); conditions: primary human lung fibroblasts
Procedure, shortened: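 ELISA quantified TIMP-1 levels after 24 h dosing of primary human lung fibroblasts, with DMSO as baseline. Parallel SRB total protein staining (0.1% SRB after TCA fixation, 560 nm) flagged overt cytotoxicity.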

[11] = read-out: Interferon-inducible T-cell alpha chemoattractant (ITAC), CXCL11 (gene 6373); assay: BSK_hDFCGF_ITAC: BioMAP Diversity Plus: hDFCGF Assay for Interferon-inducible T-cell alpha chemoattractant (ITAC) Biomarker Activity (AID 2284251); conditions: primary human foreskin fibroblasts
Procedure, shortened: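 Chemical dosing of primary human foreskin fibroblast cultures preceded ELISA measurement of I-TAC at 24 h. Response was analysed in the positive direction using DMSO as baseline, while parallel SRB staining measured cytotoxicity.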

[12] = read-out: Plasminogen activator inhibitor-1 (PAI1), SERPINE1 (gene 5054); assay: BSK_KF3CT_PAI1: BioMAP Diversity Plus: KF3CT Assay for Plasminogen activator inhibitor-1 (PAI1) Biomarker Activity (AID 2284252); conditions: primary human keratinocytes with fibroblasts
Procedure, shortened: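 Keratinocyte + dermal fibroblast co-culture (human primary); 24 h post-dose; PAI-1 by ELISA; gain-of-signal fit vs DMSO control.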

[13] = read-out: Interleukin-8 (IL8), CXCL8 (gene 3576); assay: BSK_KF3CT_IL8: BioMAP Diversity Plus: KF3CT Assay for Interleukin-8 (IL8) Biomarker Activity (AID 2284254); conditions: primary human keratinocytes with fibroblasts
Procedure, shortened: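 Chemicals were added to co-cultured human keratinocytes and foreskin fibroblasts, incubated 24 h, then IL-8 was quantified by ELISA. Cytotoxicity was tracked by sulforhodamine B total-protein staining in parallel cultures.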

[14] = read-out: Intercellular Adhesion Molecule 1 (ICAM1), ICAM1 (gene 3383); assay: BSK_BE3C_ICAM1: BioMAP Diversity Plus: BE3C Assay for Intercellular Adhesion Molecule 1 (ICAM1) Biomarker Activity (AID 2284278); conditions: primary human bronchial epithelial cells;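 note: cell-surface ICAM-1 protein level quantified by ELISA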
Procedure, shortened: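 ELISA read-out of ICAM-1 on human lung bronchial epithelial primary cells, 24 h post-dosing; positive-direction curve fit, DMSO = baseline. SRB total-protein staining of parallel cultures flagged overt cytotoxicity.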

[15] = read-out: Interferon-inducible T-cell alpha chemoattractant (ITAC), CXCL11 (gene 6373); assay: BSK_BE3C_ITAC: BioMAP Diversity Plus: BE3C Assay for Interferon-inducible T-cell alpha chemoattractant (ITAC) Biomarker Activity (AID 2284279); conditions: primary human bronchial epithelial cells
Procedure, shortened: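 ELISA for I-TAC in primary human bronchial epithelial cultures 24 h post-treatment, fitted relative to DMSO baseline in positive direction. Cytotoxicity checked in parallel cultures by sulforhodamine B protein staining.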

[16] = read-out: Interleukin-8 (IL8), CXCL8 (gene 3576); assay: BSK_BE3C_IL8: BioMAP Diversity Plus: BE3C Assay for Interleukin-8 (IL8) Biomarker Activity (AID 2284280); conditions: primary human bronchial epithelial cells
Procedure, shortened: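 Measured at 24 h after treatment, IL-8 from human primary bronchial epithelial cells is determined by ELISA, and the response is modelled as increasing relative to DMSO negative control.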

[17] = read-out: Epidermal growth factor receptor (EGFR), EGFR (gene 1956); assay: BSK_BE3C_EGFR: BioMAP Diversity Plus: BE3C Assay for Epidermal growth factor receptor (EGFR) Biomarker Activity (AID 2284281); conditions: primary human bronchial epithelial cells
Procedure, shortened: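 Measured 24 h after dosing in primary human bronchial epithelial cultures, EGFR was read by ELISA; gain of signal over DMSO control defined activity.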

Measured: AC50

CC(=O)/C=C/C1=C(C)CCCC1(C)C
not listed: [11] | [12] | [13] | [14] | [15] | [16] | [17]
inactive: all other assays above

CCCCCCCCC=O
not listed: [11] | [12] | [13] | [14] | [15] | [16] | [17]
inactive: all other assays above

O=P(c1ccccc1)(c1ccccc1)c1ccccc1
not listed: [11] | [12] | [13] | [14] | [15] | [16] | [17]
inactive: all other assays above

CC(=O)OCCC(C)CC(C)(C)C (stereo not given)
inactive: [11] | [12] | [13] | [14] | [15] | [16] | [17]

Nc1cc([N+](=O)[O-])ccc1O
inactive: [11] | [12] | [13] | [14] | [15] | [16] | [17]

CCCCCCCCCCCCCCCCCC(=O)OCC(CC)CCCC (stereo not given)
not listed: [11] | [12] | [13] | [14] | [15] | [16] | [17]
inactive: all other assays above

C=CCOC(=O)CCC1CCCCC1
inactive: [11] | [12] | [13] | [14] | [15] | [16] | [17]

Cc1cc(C2(c3cc(C)c(O)cc3C)OS(=O)(=O)c3ccccc32)c(C)cc1O
inactive: [11] | [12] | [13] | [14] | [15] | [16] | [17]

CC1CCC(C(C)CS)CC1S (stereo not given)
active: [1] 5.96 µM | [2] 9.71 µM | [4] 7.89 µM | [5] 11.8 µM | [6] 8.22 µM | [7] 11.1 µM | [8] 9.53 µM | [10] 11.1 µM
inactive: [3] | [9]

O=[N+]([O-])c1cc(C(F)(F)F)ccc1Cl
inactive: [1] | [2] | [3] | [4] | [5] | [7] | [8] | [9] | [10]
active: [6] 0.11 µM

O=C=NC1CCC(CC2CCC(N=C=O)CC2)CC1 (stereo not given)
not listed: [11] | [12] | [13] | [14] | [15] | [16] | [17]
inactive: all other assays above

OC1OC[C@@H](O)[C@H](O)[C@H]1O (stereo not given in full)
inactive: [11] | [12] | [13] | [14] | [15] | [16] | [17]

CCC(=O)OCc1ccccc1
inactive: [11] | [12] | [13] | [14] | [15] | [16] | [17]

O=C(O)c1cn(C2CC2)c2cc(N3CCNCC3)c(F)cc2c1=O
not listed: [11] | [12] | [13] | [14] | [15] | [16] | [17]
inactive: all other assays above

OC[C@H]1O[C@H](O[C@]2(CCl)O[C@H](CCl)[C@@H](O)[C@@H]2O)[C@H](O)[C@@H](O)[C@H]1Cl
inactive: [11] | [12] | [13] | [14] | [15] | [16] | [17]

O=C1OC2(c3cc(Br)c(O)c(Br)c3Oc3c2cc(Br)c(O)c3Br)c2c(Cl)c(Cl)c(Cl)c(Cl)c21
active: [1] 3.89 µM | [2] 4.52 µM | [4] 11.9 µM | [5] 2.72 µM | [6] 4.56 µM | [7] 20 µM | [8] 9.73 µM | [10] 8.64 µM
inactive: [3] | [9]

Cc1ccc(Nc2ccc(O)c3c2C(=O)c2ccccc2C3=O)cc1
not listed: [11] | [12] | [13] | [14] | [15] | [16] | [17]
inactive: all other assays above

COc1cc(C=O)ccc1OC(=O)C(C)C
inactive: [11] | [12] | [13] | [14] | [15] | [16] | [17]

NCCNCCN
inactive: [11] | [12] | [13] | [14] | [15] | [16] | [17]

COC(=O)c1ccc(C)cc1
not listed: [11] | [12] | [13] | [14] | [15] | [16] | [17]
inactive: all other assays above

CC(=O)[C@H]1CC[C@H]2[C@@H]3CC=C4C[C@@H](O)CC[C@]4(C)[C@H]3CC[C@]12C
inactive: [11] | [12] | [13] | [14] | [15] | [16] | [17]
active: [12] 3.88 µM

CC(=O)O[C@]1(C(C)=O)CC[C@H]2[C@@H]3C[C@H](C)C4=CC(=O)CC[C@]4(C)[C@H]3CC[C@@]21C
not listed: [11] | [12] | [13] | [14] | [15] | [16] | [17]
inactive: all other assays above

CC(=O)Nc1ccccc1O
active: [2] 0.016 µM
inactive: [1] | [3] | [4] | [5] | [6] | [7] | [8] | [9] | [10]

CC[Si](OC(C)=O)(OC(C)=O)OC(C)=O
inactive: [11] | [12] | [13] | [14] | [15] | [16] | [17]

C#C[C@]1(O)CC[C@H]2[C@@H]3CCC4=Cc5oncc5C[C@]4(C)[C@H]3CC[C@@]21C
inactive: [1] | [5] | [7] | [8] | [9]
active: [2] 28.1 µM | [3] 28.6 µM | [4] 30.8 µM | [6] 3.97 µM | [10] 35.8 µM

Cc1ccc2n[nH]nc2c1
not listed: [11] | [12] | [13] | [14] | [15] | [16] | [17]
inactive: all other assays above

C[C@H]1C[C@@H]2[C@H]([C@@H](O)C[C@@]3(C)[C@H]2CC[C@]3(O)C(=O)CO)[C@@]2(C)C=CC(=O)C=C12
inactive: [11] | [12] | [13] | [14] | [15] | [16] | [17]
